Reference: PubChem BioAssay (EPA / NIEHS)
Inconclusive results are not listed. The source made the active and inactive calls. The calls were made as follows: active = hit-call score of the fitted dose curve at least 0.9, where 1 is the maximum; inconclusive = response in the unintended direction; inactive = score below 0.9.

Experiment: Tanguay_ZF_120hpf_NC_legacy: (Legacy) Oregon State University Tanguay Lab 120 Hour Post-fertilization zebrafish Assay for Notochord and Tail Malformation (AID 2283656)
Method: Tanguay_ZF_120hpf_legacy is a whole embryo, multiplexed endpoint assay using zebrafish larvae exposed for 120 hours post fertilization on a 96-well plate.Tanguay_ZF_120hpf_NC_legacy is one of one assay component(s) measured or calculated from the Tanguay_ZF_120hpf_legacy assay. It is designed to make measurements of zebrafish development as detected with brightfield microscopy of developing zebrafish embryos.Data from the assay component Tanguay_ZF_120hpf_NC_legacy was analyzed into 1 assay endpoints. This assay endpoint, Tanguay_ZF_120hpf_NC_legacy, was analyzed in the positive analysis fitting direction relative to DMSO as the negative control and baseline of activity. Using a type of morphology reporter, gain-of-signal activity can be used to understand changes in developmentals as they relate to the whole embryo. To generalize the intended target to other relatable targets, this assay endpoint is annotated to the zebrafish development intended target family, where the subfamily is embryonic notochord morphogenesis.
Zebrafish husbandry: Tropical 5D wild-type adult zebrafish were housed in at an approximate density of 1000 per 100 gallon tank at the Sinnhuber Aquatic Research Laboratory, Oregon State University, Corvallis, OR. Each tank was kept at standard laboratory conditions of 28C on a 14-h light/10-h dark photoperiod in fish water consisting of reverse osmosis water supplemented with a commercially available salt (Instant Ocean). Spawning funnels were placed into the tanks the night prior, and embryos were collected and staged. To increase bioavailability, the chorion was enzymatically removed using pronase (63.6mg/ml, >/= 3.5U/mg, Sigma-Aldrich: P5147) at 4 hours post fertilization (hpf) using a custom automated dechorionator.Chemical exposures: Six hpf dechorionated embryos were placed 1 embryo per well in a 96-well plate prefilled with 90 ul of EM using automated embryo placement systems (AEPS). Ten microliters of each row of dilution plate 2 was added to 2 exposure plates. The final DMSO concentration used was 0.64% (vol/vol). Thirty-two embryos were also exposed to 5uM trimethyltin chloride (positive control). Plates were sealed to prevent evaporation and foil covered to reduce light exposure and kept in a 28C incubator. Embryos were statically exposed until 120 hpf. At 24 hpf, embryos were assessed for photomotor response using a custom photomotor response analysis tool (PRAT) and for developmental toxicity endpoints (MO24: mortality at 24 hpf, DP: developmental progression, SM: spontaneous movement, and NC: notochord distortion). At 120 hpf, locomotor activity was measured using Viewpoint Zebralab and assessed for 18 endpoints. Zebrafish acquisition and analysis program (ZAAP), a custom program designed to inventory, acquire, and manage zebrafish data, was used to collect developmental endpoints as either present or absent (i.e., binary responses were recorded). If mortality occurred for an embryo (at either 24 or 120 hpf), the non-mortality endpoints were not measured.
For `O=C(c1ccccc1)c1ccccc1`, the outcome was “inactive”. In the case of `CCCCC(CC)C(=O)O` (centres undefined), the outcome is reported as “inactive”. With `OCC(CO)(CBr)CBr` the outcome was “inactive”. With `CN(C)CCOC(c1ccccc1)c1ccccc1` the outcome was “inactive”. For `CCCCC=O`, the outcome was “inactive”. For `CS(=O)(=O)c1ccc([C@@H](CC2CCCC2)C(=O)Nc2cnccn2)cc1Cl`, the outcome was “inactive”. For `CCC(C)c1ccccc1O` (centres undefined), the outcome was “inactive”. For `CCCCc1oc2ccccc2c1C(=O)c1cc(I)c(OCCN(CC)CC)c(I)c1`, the outcome was “inactive”. With `O=C(CCCN1CCC(O)(c2ccc(Cl)cc2)CC1)c1ccc(F)cc1` the outcome was “inactive”. In the case of `CN(Cc1cnc2nc(N)nc(N)c2n1)c1ccc(C(=O)N[C@@H](CCC(=O)O)C(=O)O)cc1`, the outcome is reported as “inactive”. For `Cc1[nH]nc2c1N=C(c1ccccc1Cl)c1cc([N+](=O)[O-])ccc1N2`, the outcome was “inactive”. With `N=C(N)c1ccc(OCCCCCOc2ccc(C(=N)N)cc2)cc1` the outcome was “inactive”. With `O=C1NS(=O)(=O)c2ccccc21` the outcome was “inactive”. With `CCCCCCCCCCCCCCC` the outcome was “inactive”.
